12-LOX inh: ALOX12 (human) lipoxygenase inhibition; P18054; purified 12hLO, xylenol orange hydroperoxide absorbance; AID 1671190; Potency, µM (titrated, usually from 108 µM), for inactives: at the top dose activity change, negative = inhibition, actives largely listed as inhibitors; 1.1% of 580,000 active; also: % is scaled to controls: 0 for no effect and ±100 for the full control effect
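Purified human 12hLO at 150 nM in 25 mM Hepes, 0.01% Triton X-100, pH 7.0, preincubated 15 min at room temperature with compound. Reaction started with 40 uM arachidonic acid, 30 min at room temperature. Hydroperoxide measured by Fe-xylenol orange, 573/405 nm absorbance ratio.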
TrxR1 substrate: rat thioredoxin reductase 1 substrate activity | purified TrxR1 substrate turnover, NADPH consumption readout | Potency, µM (top dose mostly 114 µM), for the others: at the top dose activity change, negative = substrate turnover | 0.01% of 390,000 active; also: % is scaled to controls: 0 for no effect and ±100 for the full control effect; nearly all actives have a fitted effect of over 50% in size
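Rat TrxR1, dispensed at 90 nM, was prereduced with 400 uM NADPH (final) for 5 min at ~22 deg C, then incubated with compound 15 min before 400 uM selenite. A first-read NADPH fluorescence drop versus no-compound background flagged substrates.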
Apoferritin bind: binds horse apoferritin like a general anesthetic; apoferritin/1-aminoanthracene competitive binding, fluorescence; 0.074% of 350,000 active; P02791; Potency, µM (titrated, usually from 77.5 µM), for the others: at the highest dose activity change, negative = displacement, usual class: inhibitors; also: % is scaled to controls: 0 for no effect and ±100 for the full control effect; nearly all actives have a fitted effect of over 20% in size
Target sequence (P02791 2-175 limits assumed): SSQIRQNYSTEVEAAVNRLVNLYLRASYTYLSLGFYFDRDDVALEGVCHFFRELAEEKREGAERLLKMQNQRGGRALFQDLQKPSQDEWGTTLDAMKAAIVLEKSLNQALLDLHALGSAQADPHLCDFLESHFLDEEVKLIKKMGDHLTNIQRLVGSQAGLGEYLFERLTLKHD
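Probe: 1-aminoanthracene (50% saturated, PBS). Protein: horse-spleen apoferritin, 10 uM. Incubation: 10 min, room temperature. Detection: 380 nm excitation, 535 nm emission. Analysis: normalized response, four-parameter Hill.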
mIDH1 inhibitor: inhibitors of human mutant IDH1 R132H; IDH1-R132H enzyme, NADPH consumption, diaphorase/resazurin fluorescence; Potency, µM (top dose mostly 76.6 µM), inactives show top-dose activity change, negative = inhibition, hits mostly inhibitors; 0.093% of 390,000 active; also: % is scaled to controls: 0 for no effect and ±100 for the full control effect; nearly all actives have a fitted effect of over 65% in size
Target sequence (O75874 whole entry R132H, stated change not applied): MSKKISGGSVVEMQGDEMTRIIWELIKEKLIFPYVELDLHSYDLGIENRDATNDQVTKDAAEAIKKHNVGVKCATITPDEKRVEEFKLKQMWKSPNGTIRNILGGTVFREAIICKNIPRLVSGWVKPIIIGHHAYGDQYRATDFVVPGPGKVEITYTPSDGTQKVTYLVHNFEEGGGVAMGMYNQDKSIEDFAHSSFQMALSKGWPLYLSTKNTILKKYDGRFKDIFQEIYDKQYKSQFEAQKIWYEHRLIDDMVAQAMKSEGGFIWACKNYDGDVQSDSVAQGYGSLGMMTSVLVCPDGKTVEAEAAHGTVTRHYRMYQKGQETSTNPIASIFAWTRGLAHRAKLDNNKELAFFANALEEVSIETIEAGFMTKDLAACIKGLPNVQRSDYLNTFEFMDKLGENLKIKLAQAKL
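IDH1-R132H (0.5 ug/mL) preincubated 30 min with compound, then NADPH (0.016 mM) and alpha-KG (2 mM) added; 80 min at RT, pH 7.5. Remaining NADPH coupled via diaphorase/resazurin to fluorescence (540/590 nm); concentration-response curves normalized to no-enzyme control.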
TrxR1 inh: blocks rat thioredoxin reductase 1; recombinant rTrxR1, NADPH fluorescence consumption, selenite substrate; 1% of 390,000 active; O89049; Potency, µM (doses to about 114 µM), for the others: at the highest dose activity change, negative = inhibition, actives largely listed as inhibitors; also: % is scaled to controls: 0 for no effect and ±100 for the full control effect; nearly all actives have a fitted effect of over 65% in size
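Rat TrxR1 (90 nM in the dispensed reagent) was pre-reduced with 400 uM NADPH for 5 min at room temperature, then incubated with compound for 15 min. After 400 uM selenite was added, NADPH fluorescence (Ex 340/Em 450 nm) was followed for 8 min.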
GRP78 ERSR act: ER stress response induction in glioma. U87-MG GRP78 promoter luciferase reporter, 16 h. Potency, µM, inactives show at the top dose activation, usual class: activators. 0.02% of 420,000 active; also: series mostly up to about 76 µM; % of control where 0% means no effect; nearly all actives have a fitted effect of over 35% in size
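Stably transfected U87-MG glioma cells carrying a GRP78-based luciferase sensor; 16 h compound incubation. Luminescence end-point read 10 min after Bright-Glo addition at room temperature.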
* hit, by the source's call; ? = inconclusive; · = no result given; ! = a repeat was not active; [ ] = remark or other dose. In the library only some 1.7% were active in any assay of this set; here they are far more common. Calls follow the shape of the dose curve; as a rule, active = well fitted curve in the direction sought with a large enough effect; inconclusive = small, poorly fitted or top-dose-only effect, or another doubt; inactive = no such curve, though single readings can be large; an effect the other way counts as inactive or inconclusive. Potency is read from the fitted curve at half-maximal effect.

SMILES	12-LOX inh	TrxR1 substrate	Apoferritin bind	mIDH1 inhibitor	TrxR1 inh	GRP78 ERSR act
COC(=O)c1cc2c(c3c4ccccc4n(S(=O)(=O)c4ccc(OC)cc4)c13)C(=O)N(Cc1ccco1)C2	40µM*	·	·	·	·	·
CC1CCC(NC(=O)CCS(=O)(=O)c2ccc3c(c2)NC(=O)CS3)CC1 (centres undefined)	5%	-1%	-11%	-8%	1%	-2%
Oc1c(Br)cc(Cl)cc1Cc1cc(Cl)cc(Br)c1O	28µM*	·	·	·	·	·
COc1ccc(N2CCN(CC(O)COc3ccc(C)c(C)c3)CC2)cc1 (centres undefined)	?	-7%	4%	4%	-7%	-1%
N#CCCn1cc(C=C(C#N)C#N)c(-c2ccc(-c3ccccc3)cc2)n1	-17%	16%	-10%	6%	79µM*	-3%
CCOC(CN=c1nc(N(C)C)ss1)OCC	18µM*	8%[11.4 µM]	·	-2%	5%[11.4 µM]	-9%
CCN(c1ccccc1)S(=O)(=O)c1ccc(NC(=O)c2nc(S(C)(=O)=O)ncc2Cl)cc1	-26%	-3%	?	0%	0.4µM*	-16%
CCCCN(CCCC)Cc1cc(=O)oc2cc(C)c(O)cc12	40µM*	·	·	·	·	·
C/C(=N\Nc1cccc(C(F)(F)F)c1)c1ccc(O)cc1	35µM*	-8%[57.1 µM]	-20%	12%	6%[57.1 µM]	3%
Fc1ccc(CNC(=S)NCc2ccc(Cl)c(Cl)c2)cc1	32µM*	·	·	·	·	·
FC(F)Sc1ccc(NC(=S)NCC2CCCCC2)cc1	16µM*	-10%	-15%	5%	-8%	6%
CCN1CCN(C(CC(C)C)c2nnnn2CS(=O)(=O)c2ccc(C)cc2)CC1 (centres undefined)	7.1µM*	6%[57.1 µM]	-7%	8%	13%[57.1 µM]	1%
COc1ccc(F)cc1S(=O)(=O)NCC(c1ccco1)S(=O)(=O)c1ccc(F)cc1 (centres undefined)	-2%	-6%[57.1 µM]	0%	-7%	0.89µM*	-1%
Cc1cc(C)cc(Oc2coc3c(CN(C)C)c(O)ccc3c2=O)c1	6.3µM*	80%[57.1 µM]	129%	1%	-42%	-3%
Cc1ccccc1-n1c(C)c(C#N)c(=O)c(-[n+]2ccccc2)c1[S-]	-1%	14%	-4%	7%	4%	-4%
Cc1ccc(S(=O)(=O)N2CCCC2C(=O)OCc2ccco2)cc1 (centres undefined)	·	10%	3%	1%	7.9µM*	-3%
O/N=C1/CCC2CCCC1C2 (centres undefined)	-6%	·	·	·	·	·
Cn1nc(CC(=O)Nc2ccc(Cl)cc2Cl)c2ccccc2c1=O	-2%	·	·	·	·	·
COc1cc(C)c(Cl)cc1S(=O)(=O)NCc1ccco1	?	-2%	-11%	3%	-12%[57.1 µM]	-5%
Cc1ccc2[nH]c3c(=O)n(CC(=O)N4CCN(c5cccc(C(F)(F)F)c5)CC4)ncc3c2c1	?	10%	-11%	-10%	46%	0%
NC(=O)CSc1nc(O)cc(=O)n1-c1ccccc1	0%	-9%	-1%	4%	9%[57.1 µM]	-3%
COc1ccc(Nc2cc(C)c3cc(C)ccc3n2)cc1	18µM*	·	·	·	·	·
O=C(NCCc1ccccn1)[C@@H]1C[C@@H](c2ccc(F)cc2)N(Cc2ccccc2)C1	-13%[176 µM]	·	·	·	·	·
O=C(NS(=O)(=O)c1ccccc1[N+](=O)[O-])c1ccccc1	11µM*	1%	-4%	8%	12%	-1%
O=C1CC(SC(=S)C2CCCC2=O)C(=O)N1 (centres undefined)	22µM*	·	·	8%	·	-2%
SMILES	12-LOX inh	TrxR1 substrate	Apoferritin bind	mIDH1 inhibitor	TrxR1 inh	GRP78 ERSR act
CC(=NNc1ccccc1)C(C)=NNc1ccccc1	40µM*	10%[57.1 µM]	·	5%	-6%[11.4 µM]	-4%
CC(=O)Nc1ccc(C=NNc2ccc([N+](=O)[O-])cc2S(=O)(=O)Nc2ccccc2C(=O)O)cc1	?	-12%	·	-8%	-22%	1%
Fc1cc(F)cc(-c2noc3ncnc(NCc4ccco4)c23)c1	3%	·	·	·	·	·
S=C(Nc1ccc(Oc2ccccc2)cc1)NC1CCCC1	?	5%[57.1 µM]	-11%	-2%	6%[57.1 µM]	0%
Cc1ccccc1CN1CCN(C(=O)c2cccc3ccccc23)CC1	2.8µM*	0%	-12%	2%	8%	-3%
CC(=O)Nc1ccc(S(=O)(=O)CCC(=O)O)cc1	1%[57.4 µM]	-4%	-10%	-1%	-15%	0%
CC(=O)c1ccc(NC(=S)NC(=O)/C=C/c2ccco2)cc1	26%	-6%	-23%	5%	?	1%
CCOC(=O)CSc1nsc(SCC(=O)OCC)c1C#N	?	-7%	-7%	-1%	1%	-9%
CC(C)(C)c1cc(N)c(O)c(Cl)c1	18µM*	·	·	·	·	·
O=C1CCCCC(C(=O)N2CCc3ccccc32)N1 (centres undefined)	19%	·	·	·	·	·
O=C1c2ccccc2NC(c2ccc(-c3ccc(F)cc3)o2)N1O (centres undefined)	40µM*	6%	·	·	-28%	8%
CC(C)(C)S(=O)(=O)N1C[C@H]2CC/C=C\C/C=C\2[C@@H]1CCO	2%	·	·	5%	·	0%
O=C1/C(=C\c2ccc(Cl)cc2)CCC1CNc1ccc(Cl)cc1 (centres undefined)	?	2%	·	6%	7.9µM*	2%
CN1CCc2nc(SCc3ccc(Cl)cc3)c(C#N)c(-c3cccs3)c2C1	20µM*	3%[57.1 µM]	·	0%	?	-2%
Cc1ccc(C2C(C(=O)c3cccs3)=C(O)C(=O)N2c2nncs2)cc1 (centres undefined)	2.2µM*	·	·	·	·	·
COc1ccc(NS(=O)(=O)c2cccc(C(=O)Nc3ccccc3C(=O)O)c2)cc1	?	-3%	-3%	-4%	3%	3%
CCOC(=O)c1cc2c(=O)n3ccccc3nc2n(Cc2ccco2)c1=NC(=O)c1ccc(Br)cc1	?	232%	76%	2%	?	-6%
CN1c2cc(C(=O)Nc3cccc(C(F)(F)F)c3)ccc2C(=O)N2CCCCCC21 (centres undefined)	-4%	·	·	·	·	·
O=C(C1=C(O)C(=O)N(CCN2CCOCC2)C1c1cccc(O)c1)c1cc2ccccc2o1 (centres undefined)	-27%	-3%	-12%	2%	50µM*	-2%
Cc1ccc(S(=O)(=O)c2nc(-c3ccccc3Br)oc2N(C)C)cc1	36%	14%	·	7%	6.3µM*	-6%
CC(Sc1ncccc1Cl)C(=O)NC(C)(C)C (centres undefined)	12%	·	·	·	·	·
CN(Cc1ccccc1)C(=O)C1CCN(Cc2cccc3ccccc23)CC1	1.3µM*	·	·	·	·	·
O=c1c2cn[nH]c2[nH]c(=S)n1-c1ccccc1	6.3µM*	-5%	4%	0%	?	-2%

Source: PubChem BioAssay
